From PubChem BioAssay (EPA / NIEHS)
Inconclusive results are not listed. Active and inactive are the calls of the source. How the source made its calls: active means hit-call score of the fitted dose curve at least 0.9, where 1 is the maximum; inconclusive means response in the unintended direction; inactive means score below 0.9.

Biological target: Cellular tumor antigen p53 (Homo sapiens) (UniProt P04637)
Experiment: TOX21_p53_BLA_p2_ratio: Tox21 HCT-116 p53 Agonism Beta-lactamase Assay, Ratio, Phase 2 (AID 2283592)
Procedure, shortened: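 Ratio endpoint: beta-lactamase cleavage of CCF4-AM, blue (460 nm) over green (530 nm). HCT116 reporter line; 16 h treatment, 37C; substrate 2 h RT.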

Cellular tumor antigen p53 (Homo sapiens), sequence (P04637 whole entry, looked up): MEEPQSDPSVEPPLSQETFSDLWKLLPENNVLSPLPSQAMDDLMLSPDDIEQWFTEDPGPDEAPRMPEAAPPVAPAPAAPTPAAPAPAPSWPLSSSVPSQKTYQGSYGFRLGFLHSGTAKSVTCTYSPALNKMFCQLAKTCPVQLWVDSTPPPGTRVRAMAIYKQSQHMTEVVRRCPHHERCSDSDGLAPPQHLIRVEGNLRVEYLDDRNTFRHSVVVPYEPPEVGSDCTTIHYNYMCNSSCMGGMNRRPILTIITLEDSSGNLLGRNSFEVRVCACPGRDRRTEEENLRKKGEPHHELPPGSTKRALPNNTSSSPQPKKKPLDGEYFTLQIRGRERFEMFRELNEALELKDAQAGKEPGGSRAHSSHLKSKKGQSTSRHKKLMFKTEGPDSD

| SMILES | outcome |
| --- | --- |
| CN1CCC(=C2c3ccccc3CC(=O)c3sccc32)CC1 | inactive |
| CCN1CCN(C(=O)N[C@@H](C(=O)N[C@@H]2C(=O)N3C(C(=O)O)=C(CSc4nnnn4C)CS[C@H]23)c2ccc(O)cc2)C(=O)C1=O | inactive |
| O=C(CS(=O)Cc1ccco1)NC/C=C\COc1cc(CN2CCCCC2)ccn1 (centres undefined) | inactive |
| Cc1cccc(C)c1NC(=O)CN1CCCCCC1 | inactive |
| CC1(c2ccccc2)OC(C(=O)O)=CC1=O (centres undefined) | inactive |
| O=C1CC[C@@H](C(=O)N[C@H]2C[C@@H]2c2ccccc2)N1 | inactive |
| CN1CC[C@H](c2c(O)cc(O)c3c(=O)cc(-c4ccccc4Cl)oc23)[C@H](O)C1 | inactive |
| [K+] | inactive |
| c1cnc2cc3c(cc2n1)C1CNCC3C1 | inactive |
| Cc1ccc2ccccc2c1[N+](=O)[O-] | inactive |
| CC(COc1ccccc1)NC(C)C(O)c1ccc(O)cc1 (centres undefined) | inactive |
| O=C(O)c1cc2cc(Cc3cccnc3)ccc2o1 | inactive |
| CC1(C)CC(O)CC(C)(C)N1 | inactive |
| CCCOC(=O)c1ccc(N)cc1 | inactive |
| CC(=O)Nc1ncc([N+](=O)[O-])s1 | inactive |
| CCOC(=O)C(Br)c1ccccc1 (centres undefined) | inactive |
| CC(C)(C)NCC(O)COc1cccc2c1CCC(=O)N2 (centres undefined) | inactive |
| CCOc1ccccc1N | inactive |
| COc1ccc2c(c1)C(=O)N(CCc1ccc(S(=O)(=O)NC(=O)NC3CCCCC3)cc1)C(=O)C2(C)C | inactive |
| CO[C@H]1/C=C/O[C@@]2(C)Oc3c(C)c(O)c4c(O)c(c5c(nc6cc(C)ccn65)c4c3C2=O)NC(=O)/C(C)=C\C=C\[C@H](C)[C@H](O)[C@@H](C)[C@@H](O)[C@@H](C)[C@H](OC(C)=O)[C@@H]1C | inactive |

System: not listed separately
Experiment: TOX21_p53_BLA_p3_viability: Viability Assessment in the Tox21 HCT-116 p53 Agonism Beta-lactamase Assay, Phase 3 (AID 2283593);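 further: cells exposed to compound for 16 h before reading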
Procedure, shortened: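 HCT116 cells, 4000/well, dosed 5 h after plating by pin transfer (217-fold dilution from DMSO stock) and incubated 16 h at 37C, 5% CO2. Viability read as ATP luminescence with CellTiter-Glo after 30 min at room temperature.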

| SMILES | outcome | AC50 |
| --- | --- | --- |
| CN(C)C(=O)Oc1ccc[n+](C)c1 | inactive |  |
| NC(=O)C1(N2CCCCC2)CCN(CCCC(=O)c2ccc(F)cc2)CC1 |  | 36.2 µM (active) |
| CC(=O)OCC(C)C | inactive |  |
| O[C@@H]1CO[C@H]2[C@@H]1OC[C@@H]2O |  | 43.1 µM (active) |
| CCCOC(C)=O | inactive |  |
| COc1cc2c(cc1OC)C(C(C(=O)N(CCc1ccc(OC)c(OC)c1OC)CCc1ccc(OC)c(OC)c1OC)c1ccccc1)=NCC2 (centres undefined) | inactive |  |
| N[C@@H](CSCCCO)C(=O)O | inactive |  |
| Cc1scc2c1N(C(=O)CN1CCN(C)CC1)c1ccccc1NC2=O | inactive |  |
| Cc1ccc(Cl)cc1Cl | inactive |  |
| O=[N+]([O-])c1cc([N+](=O)[O-])c2ccc(S(=O)(=O)O)cc2c1O | inactive |  |
| C=CCSSCCC | inactive |  |
| Cc1ccc(N)nc1 | inactive |  |
| CC[C@@H](N)CO | inactive |  |
| C=C(C)C(=O)OCCCCCCCC(C)C | inactive |  |
| CC(C)(O)CCC(C)(C)O | inactive |  |
| NCc1ccc(S(N)(=O)=O)cc1 | inactive |  |
| Cc1cc([N+](=O)[O-])ccc1N | inactive |  |
| C[C@](N)(Cc1ccc(O)cc1)C(=O)O | inactive |  |
| CNS(=O)(=O)Cc1ccc2[nH]cc(CCN(C)C)c2c1 | inactive |  |
